Test results as given in the supplement of paper PMC11732987, “Enantioselective OTUD7B fragment discovery through chemoproteomics screening and high-throughput optimisation” (Communications Chemistry, 2025).

Tests used:
Assay in all cases: log2 ratio of Biotin-Ahx-Ub-VS probe labelling (fragment/DMSO); higher = less target engagement (more negative = stronger competition), active = hit call of the paper (q ≤ 0.05, log2 ratio ≤ -1)
Settings in all cases: compound concentration: 200 uM; treatment time: 3 h
[1] = molecular target: T1, OTUD6B (UniProt Q8N6M0)
T1 sequence (whole entry): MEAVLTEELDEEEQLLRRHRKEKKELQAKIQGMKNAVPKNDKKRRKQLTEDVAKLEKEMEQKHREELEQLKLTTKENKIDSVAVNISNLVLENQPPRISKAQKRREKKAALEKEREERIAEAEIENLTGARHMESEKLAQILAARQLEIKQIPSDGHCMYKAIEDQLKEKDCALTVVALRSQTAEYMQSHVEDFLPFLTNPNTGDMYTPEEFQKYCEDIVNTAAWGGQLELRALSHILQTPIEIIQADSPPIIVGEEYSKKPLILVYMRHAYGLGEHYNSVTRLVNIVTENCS
Outline: (§1)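 Fragment (200 µM) or vehicle was incubated for 3 h with triplicate HEK293T lysate samples of 495 µg, which were then treated with Biotin-Ahx-Ub-VS at 0.5 µM final for 1 h. Labelled DUBs were enriched on NeutrAvidin, digested with LysC and trypsin, and analysed by diaPASEF LC-MS/MS. Values are average log2 fragment/vehicle ratios from an unpaired t-test on global-median-normalised Spectronaut label-free quantities, using proteins with ≥2 unique peptides.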

[2] = molecular target: T2, OTUD7B (UniProt Q6GQQ9)
T2 sequence (whole entry): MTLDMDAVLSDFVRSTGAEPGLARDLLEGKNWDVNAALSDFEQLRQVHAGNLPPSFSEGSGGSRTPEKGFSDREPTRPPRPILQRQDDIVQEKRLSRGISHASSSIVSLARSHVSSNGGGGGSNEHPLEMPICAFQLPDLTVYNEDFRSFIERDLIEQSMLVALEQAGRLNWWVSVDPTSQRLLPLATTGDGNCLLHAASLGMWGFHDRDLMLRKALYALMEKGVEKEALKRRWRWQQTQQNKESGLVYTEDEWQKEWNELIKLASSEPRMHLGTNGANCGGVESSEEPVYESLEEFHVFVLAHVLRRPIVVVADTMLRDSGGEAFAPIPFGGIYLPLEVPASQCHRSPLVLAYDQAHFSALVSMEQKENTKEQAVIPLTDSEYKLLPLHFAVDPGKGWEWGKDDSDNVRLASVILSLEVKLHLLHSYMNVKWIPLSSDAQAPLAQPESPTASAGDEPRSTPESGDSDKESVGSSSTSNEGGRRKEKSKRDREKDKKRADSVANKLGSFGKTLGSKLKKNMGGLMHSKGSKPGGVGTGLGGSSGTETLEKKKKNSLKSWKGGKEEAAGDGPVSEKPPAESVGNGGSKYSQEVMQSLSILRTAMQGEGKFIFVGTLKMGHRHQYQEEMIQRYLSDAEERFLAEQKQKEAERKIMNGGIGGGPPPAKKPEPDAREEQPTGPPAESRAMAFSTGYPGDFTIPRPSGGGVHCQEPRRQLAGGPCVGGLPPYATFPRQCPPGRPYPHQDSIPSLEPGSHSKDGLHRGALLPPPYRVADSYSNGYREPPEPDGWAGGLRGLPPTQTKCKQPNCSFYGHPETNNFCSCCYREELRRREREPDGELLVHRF
Outline: as §1

[3] = molecular target: PRPF8 (UniProt Q6P2Q9)
Outline: as §1

[4] = molecular target: T3, PSMD7 (UniProt P51665)
T3 sequence (whole entry): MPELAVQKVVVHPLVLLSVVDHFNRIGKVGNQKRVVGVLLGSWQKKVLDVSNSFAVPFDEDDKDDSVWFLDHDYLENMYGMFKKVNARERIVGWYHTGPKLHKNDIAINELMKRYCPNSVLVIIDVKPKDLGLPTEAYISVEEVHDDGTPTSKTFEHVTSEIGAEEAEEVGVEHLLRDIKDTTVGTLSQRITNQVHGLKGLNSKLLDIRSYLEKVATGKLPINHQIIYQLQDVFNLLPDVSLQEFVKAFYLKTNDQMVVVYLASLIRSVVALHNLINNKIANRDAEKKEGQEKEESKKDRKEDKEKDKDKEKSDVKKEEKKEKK
Outline: as §1

[5] = molecular target: UCHL1 (UniProt P09936)
UCHL1, sequence (P09936 whole entry, looked up): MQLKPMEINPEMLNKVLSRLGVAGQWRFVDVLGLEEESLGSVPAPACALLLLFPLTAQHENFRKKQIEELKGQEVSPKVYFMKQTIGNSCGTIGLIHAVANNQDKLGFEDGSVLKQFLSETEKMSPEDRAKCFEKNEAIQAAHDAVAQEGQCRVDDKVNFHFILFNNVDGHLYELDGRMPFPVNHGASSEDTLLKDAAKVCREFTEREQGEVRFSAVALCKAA
Outline: as §1

[6] = molecular target: T4, UCHL3 (UniProt P15374)
T4 sequence (whole entry): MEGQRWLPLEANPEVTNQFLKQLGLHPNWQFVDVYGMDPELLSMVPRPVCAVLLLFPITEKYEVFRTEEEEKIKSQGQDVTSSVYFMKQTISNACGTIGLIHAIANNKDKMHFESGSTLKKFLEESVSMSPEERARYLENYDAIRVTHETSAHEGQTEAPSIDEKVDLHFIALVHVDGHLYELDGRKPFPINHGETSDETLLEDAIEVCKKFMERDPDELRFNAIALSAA
Outline: as §1

[7] = molecular target: T5, UCHL5 (UniProt Q9Y5K5)
T5 sequence (whole entry): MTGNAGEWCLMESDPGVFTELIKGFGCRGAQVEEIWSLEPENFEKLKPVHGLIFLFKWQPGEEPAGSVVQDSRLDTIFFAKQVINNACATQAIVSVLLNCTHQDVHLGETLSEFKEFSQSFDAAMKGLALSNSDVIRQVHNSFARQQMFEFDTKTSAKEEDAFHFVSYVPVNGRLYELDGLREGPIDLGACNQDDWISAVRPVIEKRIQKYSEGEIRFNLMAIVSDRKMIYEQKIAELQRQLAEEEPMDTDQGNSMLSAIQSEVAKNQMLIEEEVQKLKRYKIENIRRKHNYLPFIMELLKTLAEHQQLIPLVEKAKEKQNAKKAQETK
Outline: as §1

[8] = molecular target: USP10 (UniProt Q14694)
USP10, sequence (Q14694 whole entry): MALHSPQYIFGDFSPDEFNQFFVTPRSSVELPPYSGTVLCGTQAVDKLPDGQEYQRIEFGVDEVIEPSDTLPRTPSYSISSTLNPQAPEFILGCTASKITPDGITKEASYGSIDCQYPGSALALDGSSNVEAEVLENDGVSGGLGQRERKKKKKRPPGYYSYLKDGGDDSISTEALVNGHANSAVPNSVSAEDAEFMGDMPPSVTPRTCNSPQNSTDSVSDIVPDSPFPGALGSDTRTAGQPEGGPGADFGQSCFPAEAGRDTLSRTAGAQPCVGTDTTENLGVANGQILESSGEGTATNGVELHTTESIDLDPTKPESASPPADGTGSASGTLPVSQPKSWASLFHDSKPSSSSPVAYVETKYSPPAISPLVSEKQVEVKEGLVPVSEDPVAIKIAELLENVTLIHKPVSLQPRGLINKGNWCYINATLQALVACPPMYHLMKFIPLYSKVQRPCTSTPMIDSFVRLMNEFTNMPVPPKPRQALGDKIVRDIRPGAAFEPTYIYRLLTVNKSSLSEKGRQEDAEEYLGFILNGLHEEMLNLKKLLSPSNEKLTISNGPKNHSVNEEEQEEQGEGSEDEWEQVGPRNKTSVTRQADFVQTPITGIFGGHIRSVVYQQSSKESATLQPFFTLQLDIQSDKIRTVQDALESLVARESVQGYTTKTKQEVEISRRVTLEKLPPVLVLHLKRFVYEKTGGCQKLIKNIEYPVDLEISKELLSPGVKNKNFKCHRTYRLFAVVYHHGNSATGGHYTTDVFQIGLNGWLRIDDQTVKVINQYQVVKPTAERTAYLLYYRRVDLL
Outline: as §1

[9] = molecular target: T6, USP15 (UniProt Q9Y4E8)
T6 sequence (whole entry): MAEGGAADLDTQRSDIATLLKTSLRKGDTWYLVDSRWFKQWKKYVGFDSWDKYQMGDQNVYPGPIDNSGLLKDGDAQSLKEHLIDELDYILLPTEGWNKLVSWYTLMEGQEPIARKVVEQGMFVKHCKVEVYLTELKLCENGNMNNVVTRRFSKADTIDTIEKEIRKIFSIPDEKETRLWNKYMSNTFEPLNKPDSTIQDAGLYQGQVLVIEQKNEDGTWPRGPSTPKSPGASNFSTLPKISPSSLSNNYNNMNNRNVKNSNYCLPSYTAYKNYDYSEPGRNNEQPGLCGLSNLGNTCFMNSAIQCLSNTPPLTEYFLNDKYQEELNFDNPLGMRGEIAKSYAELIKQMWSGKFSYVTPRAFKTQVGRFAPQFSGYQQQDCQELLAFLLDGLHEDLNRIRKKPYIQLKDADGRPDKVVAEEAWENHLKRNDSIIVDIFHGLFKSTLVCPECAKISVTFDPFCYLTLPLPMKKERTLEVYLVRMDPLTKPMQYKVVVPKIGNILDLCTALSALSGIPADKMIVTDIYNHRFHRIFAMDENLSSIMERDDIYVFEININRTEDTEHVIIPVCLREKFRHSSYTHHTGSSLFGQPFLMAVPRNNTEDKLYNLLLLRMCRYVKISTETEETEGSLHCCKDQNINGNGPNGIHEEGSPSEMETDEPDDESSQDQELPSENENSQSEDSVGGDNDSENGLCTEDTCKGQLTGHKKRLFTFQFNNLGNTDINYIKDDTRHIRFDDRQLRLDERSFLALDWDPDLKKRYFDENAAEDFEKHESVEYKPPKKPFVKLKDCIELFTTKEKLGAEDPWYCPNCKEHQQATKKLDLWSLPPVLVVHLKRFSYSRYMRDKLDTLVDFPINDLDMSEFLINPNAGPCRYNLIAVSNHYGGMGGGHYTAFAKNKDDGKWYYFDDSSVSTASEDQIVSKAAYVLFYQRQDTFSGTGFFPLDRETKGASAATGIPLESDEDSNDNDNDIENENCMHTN
Outline: as §1

[10] = molecular target: USP16 (UniProt Q9Y5T5)
USP16, sequence (Q9Y5T5 whole entry, looked up): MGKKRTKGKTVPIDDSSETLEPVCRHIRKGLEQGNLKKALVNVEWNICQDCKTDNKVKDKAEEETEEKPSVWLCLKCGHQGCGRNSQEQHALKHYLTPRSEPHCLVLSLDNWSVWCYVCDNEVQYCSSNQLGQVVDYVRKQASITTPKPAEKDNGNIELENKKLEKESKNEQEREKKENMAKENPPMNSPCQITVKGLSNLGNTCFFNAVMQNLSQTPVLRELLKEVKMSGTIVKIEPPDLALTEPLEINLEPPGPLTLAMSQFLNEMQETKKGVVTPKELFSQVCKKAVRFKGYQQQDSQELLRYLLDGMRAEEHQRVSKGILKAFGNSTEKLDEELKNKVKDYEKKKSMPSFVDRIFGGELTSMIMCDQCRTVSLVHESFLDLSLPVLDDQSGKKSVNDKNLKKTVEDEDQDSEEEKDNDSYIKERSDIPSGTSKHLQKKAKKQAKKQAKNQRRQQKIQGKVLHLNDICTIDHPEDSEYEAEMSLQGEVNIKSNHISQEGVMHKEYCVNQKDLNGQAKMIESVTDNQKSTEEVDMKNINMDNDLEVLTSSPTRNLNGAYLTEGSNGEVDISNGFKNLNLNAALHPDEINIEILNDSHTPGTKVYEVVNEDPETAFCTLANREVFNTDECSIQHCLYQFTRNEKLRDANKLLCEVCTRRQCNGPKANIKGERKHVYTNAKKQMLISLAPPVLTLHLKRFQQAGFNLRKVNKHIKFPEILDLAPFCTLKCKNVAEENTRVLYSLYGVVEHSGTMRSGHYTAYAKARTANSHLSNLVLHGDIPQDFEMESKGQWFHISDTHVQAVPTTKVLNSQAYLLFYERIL
Outline: as §1

Measured: log2 ratio of Biotin-Ahx-Ub-VS probe labelling

O=C(CCl)N1CCC(c2noc3cc(F)ccc23)CC1
inactive: [1] -0.0328 | [2] -0.608 | [3] -0.0836 | [4] -0.139 | [5] -0.799 | [6] 0.208 | [7] -0.186 | [8] -0.264 | [9] -0.468 | [10] -0.65
